Screening results: PubChem, National Center for Advancing Translational Sciences (NCATS)
An excerpt weighted towards active compounds, which were near 3.7% of everything screened.
GLP1R inv ag: GLP-1 receptor (human) inverse agonism; P43220; HEK293 GLP-1R CRE-luciferase, luminescence, 24 h; GLP-1R form is constitutively active; Potency, µM (titrated, usually from 38.3 µM), most hits filed as inhibitors; hit rate 1.6% among 410,000; further: nearly all actives have a fitted effect of over 55% in size
Target sequence (P43220 whole entry, looked up): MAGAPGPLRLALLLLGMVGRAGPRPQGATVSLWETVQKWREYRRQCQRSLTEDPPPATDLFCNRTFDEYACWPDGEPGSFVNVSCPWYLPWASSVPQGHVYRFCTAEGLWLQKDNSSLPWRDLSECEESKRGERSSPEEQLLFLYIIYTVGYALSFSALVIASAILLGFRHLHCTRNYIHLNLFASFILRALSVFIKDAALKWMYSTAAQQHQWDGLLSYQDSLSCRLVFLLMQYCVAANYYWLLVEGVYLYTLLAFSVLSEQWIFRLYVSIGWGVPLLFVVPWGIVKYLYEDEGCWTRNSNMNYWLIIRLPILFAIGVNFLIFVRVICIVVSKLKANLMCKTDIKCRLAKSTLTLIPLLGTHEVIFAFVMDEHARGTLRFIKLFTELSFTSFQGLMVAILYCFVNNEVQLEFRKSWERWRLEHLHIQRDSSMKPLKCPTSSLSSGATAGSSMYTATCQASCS
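Cells are plated, allowed 12 hours at 37 deg C, then treated with compounds for 24 hr before luciferase detection reagent is added and luminescence is read after 12 min at room temperature. The HEK293 line carries constitutively active GLP-1R with a cAMP-responsive reporter.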
HepG2 tox: counter-screen for TGF-b inhibitors: cytotoxicity in HepG2 cells; Potency, µM (series often up to 46.1 µM), actives largely listed as cytotoxic; HepG2 CAGA-GFP viability, ATP luminescence, 18 h; hit rate 0.76% among 410,000; AID 588856
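HepG2 CAGA-GFP cells (1000/well, DMEM with 1% FBS) received compound, then TGF-beta at 500 pg/mL final, and were incubated 18 hours at 37 degrees C. Viability was read by CellTiter-Glo luminescence. Media-only wells were set as complete cell-killing and DMSO as no toxicity.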
GLP1R ag: agonists of human GLP-1 receptor | P43220 | Potency, µM (highest dose often 45.6 µM), most hits filed as activators | AID 624172 | hit rate 0.007% among 380,000 | HEK293 GLP-1R CRE-luciferase, luminescence, 4-6 h; cells express a hypersensitive GLP-1R form
TGFb inhibitor: inhibitors of TGF-b signaling; HepG2 CAGA-GFP TGF-b/SMAD3 reporter, GFP fluorescence, 18 h; TGF-beta stimulated, 500 pg/mL final; Potency, µM (titrated, usually from 46.1 µM), actives largely listed as inhibitors; hit rate 1.2% among 410,000; AID 588855; further: nearly all actives have a fitted effect of over 65% in size
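HEPG2 CAGA-GFP reporter cells (1000/well, DMEM with 1% FBS) received compounds, then recombinant TGF-beta at 500 pg/mL final for 18 hours at 37 degrees C. Per-cell GFP summed per well was normalised to unstimulated and stimulated DMSO controls before curve fitting.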
S2 tox: cell viability loss in ATXN counter-screen; Potency, µM (titrated, usually from 56.7 µM), actives largely listed as cytotoxic; AID 651635; hit rate 0.49% among 400,000; S2 cells (HEK-293 line with an ATXN2-luciferase reporter) viability, CellTiter-Fluor protease fluorescence, 24 h; further: nearly all actives have a fitted effect of over 40% in size
ATXN2 expr inh: inhibitors of ATXN2 expression | HEK-293 ATXN2-luciferase reporter, luminescence, 24 h | Potency, µM (titrated, usually from 57 µM), usual class: inhibitors | hit rate 0.72% among 360,000; further: nearly all actives have a fitted effect of over 55% in size
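ATXN2-luciferase reporter cells (luciferase flanked by upstream and downstream ATXN2 gene portions) were treated 24 h at 37 °C with compounds at up to 57 uM. SteadyGlo luminescence gave expression; GF-AFC fluorescence gave viability.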
Each line names hits and unclear results; the compound was inactive in the other large screens; ! = a repeat was not active. The call rests on the fitted dose curve; in most records, active means well fitted curve in the direction sought with a large enough effect; inconclusive means small, poorly fitted or top-dose-only effect, or another doubt; inactive means no such curve, though single readings can be large; an effect the other way counts as inactive or inconclusive.

C#Cc1ccc(-c2ccccc2F)cc1	none (no result: GLP1R inv ag, HepG2 tox, GLP1R ag, TGFb inhibitor)
O=C(Nc1ccccc1)OCCCCOC(=O)Nc1ccccc1	none
CCCNC(=O)c1ccc2c(c1)N=C(CCC)c1ccccc1S2	GLP1R inv ag inconclusive, TGFb inhibitor 8.9µM, S2 tox inconclusive
COC(=O)[C@@H]1CCCN1C(=O)c1cc(NC(=O)C2CCC2)c2c(c1)nc(-c1ccncc1)n2C	none (no result: GLP1R inv ag, HepG2 tox, GLP1R ag, TGFb inhibitor, ATXN2 expr inh)
CCN(CC)S(=O)(=O)c1cc(NC(=O)C2CC(=O)N(Cc3ccccc3)C2)ccc1Cl (stereo not given)	GLP1R inv ag 10µM, TGFb inhibitor inconclusive (no result: S2 tox, ATXN2 expr inh)
C=C(CC[C@]12OC(C(=O)O)C(O)(C(=O)O)C(C(=O)O)(O1)C(OC(=O)/C=C/[C@@H](C)C[C@@H](C)CC)C2O)[C@@H](OC(C)=O)[C@H](C)Cc1ccccc1 (stereo not given in full)	none (no result: GLP1R inv ag, GLP1R ag, S2 tox, ATXN2 expr inh)
CCCCCCNC(=O)OC12CN(C(=O)OC(C)C)N(C(=O)OC(C)C)CC1(O)CN(S(=O)(=O)c1ccc(C)cc1)C2 (stereo not given)	GLP1R inv ag inconclusive, TGFb inhibitor inconclusive, ATXN2 expr inh inconclusive (no result: S2 tox)
O=[N+]([O-])c1ccc(OC/C=C2\Oc3ccc([N+](=O)[O-])cc3C2N2CCOCC2)cc1 (stereo not given)	GLP1R inv ag inconclusive
COc1ccc(NC(=S)/N=C(\N)Nc2nc(C)c3ccc(C)cc3n2)cc1	GLP1R inv ag inconclusive, S2 tox 16µM, ATXN2 expr inh inconclusive
Cc1ccc(S(=O)(=O)/N=C2\C=C(Nc3cccc(C(=O)O)c3)C(=O)c3ccccc32)c(C)c1	HepG2 tox 16µM, TGFb inhibitor 13µM, ATXN2 expr inh 32µM (no result: S2 tox)
CN1C2CCC1CC(OC(c1ccccc1)c1ccccc1)C2 (stereo not given)	GLP1R inv ag inconclusive
COc1ccc(-c2c(C3C4C=CCC(C)C4C(=O)N3Cc3ccccc3)ccc3ccccc23)cc1 (stereo not given)	none (no result: GLP1R inv ag, GLP1R ag, S2 tox, ATXN2 expr inh)
COc1cc(-c2cnc3ccccc3c2)cc2c1OCCN(C(=O)Cn1nccc1C)C2	none (no result: GLP1R inv ag, HepG2 tox, GLP1R ag, TGFb inhibitor, ATXN2 expr inh)
CCCc1sc(N/N=C/c2ccccn2)nc1-c1ccc(F)cc1	GLP1R inv ag inconclusive, TGFb inhibitor 11.2µM, S2 tox 15.8µM, ATXN2 expr inh 3.98µM
CCC[C@H]1COCCS(=O)(=O)N1Cc1cccc(F)c1	none (no result: GLP1R inv ag, GLP1R ag, S2 tox, ATXN2 expr inh)
Cc1csc(C(C)N(C)C(=O)c2cc(NC(=O)C3CCC3)c3c(c2)nc(-c2ccncc2)n3C)n1 (stereo not given)	none (no result: GLP1R inv ag, HepG2 tox, GLP1R ag, TGFb inhibitor, ATXN2 expr inh)
O=C(c1ccccc1)c1coc2c1C(=O)c1ccccc1C2=O	HepG2 tox 10µM, TGFb inhibitor inconclusive
NC(N)=Nc1nc(-c2ccccc2)c2cc(F)ccc2n1	GLP1R inv ag inconclusive, TGFb inhibitor inconclusive, S2 tox 5.62µM, ATXN2 expr inh inconclusive
CC(=O)Nc1cc(C(=O)N2CCN(C(=O)c3ccco3)CC2)cc2ncn(CCc3ccccn3)c12	none (no result: GLP1R inv ag, HepG2 tox, GLP1R ag, TGFb inhibitor, ATXN2 expr inh)
Cc1cccc(NC(=O)NC(C)CCc2ccccc2)c1 (stereo not given)	GLP1R inv ag 10µM
Cc1ccc(-n2c(SCc3ccccc3F)nc3[nH]ncc3c2=O)cc1C	GLP1R inv ag inconclusive, TGFb inhibitor inconclusive, S2 tox inconclusive, ATXN2 expr inh inconclusive (no result: GLP1R ag)
CC1CCN(S(=O)(=O)c2ccc3c(c2)N(CC(=O)NCCc2ccc(Cl)cc2)C(=O)CO3)CC1	GLP1R inv ag inconclusive, TGFb inhibitor 12.6µM, S2 tox 28.2µM, ATXN2 expr inh inconclusive
O=C(/C=C/c1ccccc1)c1ccc2c(c1)OCCCCO2	none
O=[N+]([O-])c1cc(-c2nc(-c3ccccc3)no2)ccc1NCCc1ccccc1	none (no result: GLP1R ag)
Cc1ccc(CN2C(=O)c3ccccc3CC2(C)C(=O)NC2CCCCC2)cc1 (stereo not given)	none (no result: GLP1R ag, TGFb inhibitor, S2 tox, ATXN2 expr inh)
COCCCNCCCCOc1ccc(Br)cc1C	GLP1R inv ag 2.8µM, TGFb inhibitor inconclusive, ATXN2 expr inh inconclusive
COc1ccc(NC(=O)c2c(N)no[n+]2[O-])cc1	GLP1R inv ag inconclusive, TGFb inhibitor inconclusive
CCOC(=O)/C(=C\c1ccc(Cl)cc1)c1nc2sc(C)c(C)c2c(=O)[nH]1	GLP1R inv ag inconclusive, HepG2 tox 8.91µM, TGFb inhibitor inconclusive, ATXN2 expr inh inconclusive (no result: S2 tox)
Cc1ccc(OCCCNCCO)c(Br)c1	GLP1R inv ag 4µM
CC(C)(C)c1ccc(S(=O)(=O)/N=C2\C=C(NS(=O)(=O)c3ccccc3)C(=O)c3ccccc32)cc1	GLP1R inv ag inconclusive, TGFb inhibitor inconclusive, S2 tox inconclusive
Clc1ccc(-c2nnc(Sc3nc4ccccc4o3)c3ccccc23)cc1	TGFb inhibitor inconclusive, S2 tox inconclusive, ATXN2 expr inh inconclusive
CCN1CCc2c(sc(-n3cccc3)c2C(C)NC(=O)Nc2ccc(C(=O)OC)cc2)C1 (stereo not given)	TGFb inhibitor 10µM (no result: GLP1R ag, S2 tox, ATXN2 expr inh)
COc1ccc(C(=O)CCN(C)C)c2ccccc12	TGFb inhibitor 6.31µM (no result: GLP1R inv ag, GLP1R ag, S2 tox, ATXN2 expr inh)
CCOC(=O)C1=C(CN2CCN(c3cc(C)ccc3C)CC2)NC(=O)NC1c1ccc(Cl)cc1 (stereo not given)	GLP1R inv ag inconclusive, TGFb inhibitor inconclusive (no result: GLP1R ag, S2 tox, ATXN2 expr inh)
Cc1cc(N2CCN(C(c3ccccc3)c3ccccc3)CC2)n2ncnc2n1	GLP1R inv ag 11µM
CC1(c2ccccc2)O[C@@H]2C[C@H]3[C@@H]4CCC5=CC(=O)C=C[C@]5(C)[C@@]4(F)[C@@H](O)C[C@]3(C)[C@]2(C(=O)CO)O1 (stereo not given in full)	GLP1R inv ag 7.9µM
Cc1cc(Nc2ccc(F)cc2)n2c(nc3ccccc32)c1C#N	none (no result: S2 tox)
O=C(NCCc1ccccc1)c1ccc(Cn2c(=O)c3cccn3c3cccnc32)cc1	none (no result: GLP1R ag, S2 tox, ATXN2 expr inh)
COc1ccc(CNCCC(c2ccccc2)c2ccc3c(c2)OCO3)cc1 (stereo not given)	GLP1R inv ag inconclusive, TGFb inhibitor 22.4µM, S2 tox 22.4µM, ATXN2 expr inh 25.1µM!
COC(=O)c1c(NC(=O)C(C)(C)C)sc2c1C(C(=O)OC)CC2 (stereo not given)	none
Cn1cc(S(=O)(=O)N2CCCCCC2)cc1C(=O)NCc1ccccc1Cl	GLP1R inv ag inconclusive, TGFb inhibitor 5.01µM
Cc1cccc(CN(CC(=O)N/N=C/c2ccco2)S(=O)(=O)c2ccc(Cl)cc2)c1	GLP1R inv ag inconclusive, TGFb inhibitor inconclusive
Nc1nc(-c2ccccc2)c(N=Nc2cccc3ccccc23)s1	TGFb inhibitor 11.2µM, S2 tox inconclusive
Oc1ccc(Nc2nc(N3CCCC3)c3ccccc3n2)cc1	GLP1R inv ag inconclusive, HepG2 tox 11µM, TGFb inhibitor inconclusive, S2 tox inconclusive, ATXN2 expr inh inconclusive
Cc1ccc(S(=O)(=O)/N=C2\C=C(Nc3cccc(C(=O)O)c3)C(=O)c3ccccc32)cc1	TGFb inhibitor 13µM, S2 tox inconclusive, ATXN2 expr inh inconclusive
Nc1nc2c(ncn2[C@H]2C[C@H](O)[C@@H](CO)O2)c(=O)[nH]1	none
O=C(NC(Cc1ccccc1)C(=O)N1CCc2ccccc2C1)c1ccccc1 (stereo not given)	GLP1R inv ag 8.9µM
